The values that follow come from PubChem BioAssay (NCI).

About 79,000 compounds went through this panel and 15% of them were active in at least one assay; those are over-represented in the sample as a whole. Unmarked numbers belong to inactive results. Calls of active or inactive are those of the source. Rule as the data show it: active = growth inhibition above about 70%; inactive = the rest.

Assay [1] can be described thus: NCI Yeast Anticancer Drug Screen. Data for the rad50 strain (AID 155).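 Also: 0% = growth of vehicle-only cultures of the same strain.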 Conditions: S. cerevisiae rad50 strain growth inhibition, active compounds read high. In short, it runs like this:
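DNA repair mutant yeast, compound exposure, growth read-out; inhibition is taken relative to vehicle.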

Assay [2] in a line: NCI Yeast Anticancer Drug Screen. Data for the mec2-1 strain (AID 157). Conditions: S. cerevisiae mec2-1 strain, active compounds read high. In short, it runs like this: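 Yeast mec2-1 mutant treated with compound. Readout: growth inhibition vs vehicle controls.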
The nature of assay [3]: NCI Yeast Anticancer Drug Screen. Data for the sgs1 mgt1 strain (AID 161).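 Also: 0% = growth of cultures given vehicle only.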 To be noted: S. cerevisiae sgs1 mgt1 strain, active compounds read high. The method, boiled down:
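Genetically altered yeast, compound exposure, growth inhibition relative to vehicle.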

The nature of assay [4]: NCI Yeast Anticancer Drug Screen. Data for the cln2 rad14 strain (AID 165).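 Also: 0% = growth equal to vehicle treated cultures.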 Conditions: S. cerevisiae cln2 rad14 strain, active compounds read high. In short, it runs like this:
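cln2 rad14 yeast strain; compound exposure; growth inhibition read vs vehicle controls.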

A short description of assay [5]: NCI Yeast Anticancer Drug Screen. Data for the bub3 strain (AID 167). To be noted: S. cerevisiae bub3 mutant strain, active compounds read high. The method, boiled down: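 In this screen, a yeast mutant lacking normal mitotic checkpoint function is challenged with compound. Relative growth versus vehicle gives the inhibition value.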
Assay [6] in a line: NCI Yeast Anticancer Drug Screen. Data for the mlh1 rad18 strain (AID 175). To be noted: S. cerevisiae mlh1 rad18 strain growth inhibition, active compounds read high. In short, it runs like this: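 Yeast w/ defined DNA-repair lesions; compound exposure; growth vs vehicle controls → % inhibition.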
Setting [7] is: at 5.0 µM (retest, dose inferred, filed as 0.5).
[8] abbreviates: at 50.0 µM (retest, dose inferred, filed as 5.0).

Take `CN(C)CCSc1cc(-c2ccccc2)c2ccccc2n1`: the growth inhibition was -7% in assay [1] (setting [7]); 90% (active) in assay [1] (setting [8]); 59.5% in assay [1] (at 50.0 µM); 6% in assay [2] (setting [7]); 87% (active) in assay [2] (setting [8]); 29.9% in assay [2] (at 50.0 µM). Also, the growth inhibition in assay [3] (setting [7]) was -8%; in assay [3] (setting [8]), 91% (active); in assay [3] (at 50.0 µM), 39.9%; in assay [4] (setting [7]) it was 26%; in assay [4] (setting [8]), 94% (active); in assay [4] (at 50.0 µM) it was 21.9%. For the same compound, the growth inhibition in assay [5] (setting [7]) was 9%; in assay [5] (setting [8]), 97% (active); in assay [5] (at 50.0 µM), 53.7%; in assay [6] (setting [7]), 15%; in assay [6] (setting [8]), 92% (active); in assay [6] (at 50.0 µM) it was 78.2% (active).

As to `CC(C)(C)c1ccc(O)c(C2CCCCC2)c1`, the growth inhibition in assay [1] (setting [7]) is 5%; in assay [1] (setting [8]), 99% (active); in assay [1] (at 50.0 µM) it was 99.3% (active); in assay [2] (setting [7]), -3%; in assay [2] (setting [8]) it was 100% (active); in assay [2] (at 50.0 µM), 99.7% (active). Besides, the growth inhibition was -1% in assay [3] (setting [7]); 99% (active) in assay [3] (setting [8]); 99.5% (active) in assay [3] (at 50.0 µM); -3% in assay [4] (setting [7]); 99% (active) in assay [4] (setting [8]); 99.5% (active) in assay [4] (at 50.0 µM). The growth inhibition was 2% in assay [5] (setting [7]); 99% (active) in assay [5] (setting [8]); 96.4% (active) in assay [5] (at 50.0 µM); -1% in assay [6] (setting [7]); 100% (active) in assay [6] (setting [8]); 99% (active) in assay [6] (at 50.0 µM).

In the case of `CCC(=O)OCC(=O)c1ccc(-c2ccccc2)cc1`, the growth inhibition in assay [1] (setting [7]) was -9%; in assay [1] (setting [8]), -20%; in assay [1] (at 50.0 µM) it was -5.1%; in assay [2] (setting [7]) it was -8%; in assay [2] (setting [8]), 1%; in assay [2] (at 50.0 µM), -3.7%. The growth inhibition in assay [3] (setting [7]) was -2%; in assay [3] (setting [8]), 18%; in assay [3] (at 50.0 µM), 3%; in assay [4] (setting [7]) it was 33%; in assay [4] (setting [8]) it was -56%; in assay [4] (at 50.0 µM), -5.4%. The growth inhibition in assay [5] (setting [7]) is 36%; in assay [5] (setting [8]) it was 10%; in assay [5] (at 50.0 µM), 57.1%; in assay [6] (setting [7]), -8%; in assay [6] (setting [8]), 1%; in assay [6] (at 50.0 µM), -1.05%.

As for `Cc1cc2nc(CC(=O)c3ccncc3)c(CC(=O)c3ccncc3)nc2cc1C`, the growth inhibition is 6% in assay [1] (setting [7]); 75% (active) in assay [1] (setting [8]); 78% (active) in assay [1] (at 50.0 µM); 9% in assay [2] (setting [7]); 60% in assay [2] (setting [8]); 53.9% in assay [2] (at 50.0 µM). The growth inhibition was 10% in assay [3] (setting [7]); 59% in assay [3] (setting [8]); 65.5% in assay [3] (at 50.0 µM); 25% in assay [4] (setting [7]); 84% (active) in assay [4] (setting [8]); 75.2% (active) in assay [4] (at 50.0 µM). The growth inhibition in assay [5] (setting [7]) is 31%; in assay [5] (setting [8]), 89% (active); in assay [5] (at 50.0 µM), 61.1%; in assay [6] (setting [7]) it was 12%; in assay [6] (setting [8]) it was 59%; in assay [6] (at 50.0 µM) it was 66.5%.

As for `C#CCNCc1ccccc1`, the growth inhibition in assay [1] (setting [7]) was 18%; in assay [1] (setting [8]), 63%; in assay [1] (at 50.0 µM), 66.8%; in assay [2] (setting [7]) it was 18%; in assay [2] (setting [8]), 47%; in assay [2] (at 50.0 µM), 35.5%. The growth inhibition in assay [3] (setting [7]) is 11%; in assay [3] (setting [8]), 63%; in assay [3] (at 50.0 µM) it was 89% (active); in assay [4] (setting [7]), 0%; in assay [4] (setting [8]), 32%; in assay [4] (at 50.0 µM), 29.4%. Besides, the growth inhibition in assay [5] (setting [7]) was 5%; in assay [5] (setting [8]) it was 78% (active); in assay [5] (at 50.0 µM) it was 76.8% (active); in assay [6] (setting [7]) it was -4%; in assay [6] (setting [8]), 49%; in assay [6] (at 50.0 µM), 58.8%.

As for `CCCCCCCCOc1ccc(/C=C/C(C)=N/NC(N)=NC)cc1OC`, the growth inhibition was 98% (active) in assay [1] (setting [7]); 98% (active) in assay [1] (setting [8]); 98.7% (active) in assay [1] (at 50.0 µM); 98% (active) in assay [2] (setting [7]); 99% (active) in assay [2] (setting [8]); 99% (active) in assay [2] (at 50.0 µM). Moreover, the growth inhibition in assay [3] (setting [7]) was 82% (active); in assay [3] (setting [8]), 99% (active); in assay [3] (at 50.0 µM), 38.7%; in assay [4] (setting [7]), 72% (active); in assay [4] (setting [8]) it was 93% (active); in assay [4] (at 50.0 µM), 98.3% (active). In addition, the growth inhibition in assay [5] (setting [7]) was 97% (active); in assay [5] (setting [8]), 99% (active); in assay [5] (at 50.0 µM), 99% (active); in assay [6] (setting [7]) it was 99% (active); in assay [6] (setting [8]), 98% (active); in assay [6] (at 50.0 µM) it was 98.5% (active).

Take `CCOC(=O)c1cc2c(nc1N)/C(=C/c1ccccc1)CCCC2`: the growth inhibition in assay [1] (setting [7]) was 39%; in assay [1] (setting [8]) it was 95% (active); in assay [1] (at 50.0 µM) it was -24.4%; in assay [2] (setting [7]), 31%; in assay [2] (setting [8]), 96% (active); in assay [2] (at 50.0 µM) it was -34.6%. Besides, the growth inhibition in assay [3] (setting [7]) was 34%; in assay [3] (setting [8]), 96% (active); in assay [3] (at 50.0 µM), -29.2%; in assay [4] (setting [7]), 19%; in assay [4] (setting [8]), 80% (active); in assay [4] (at 50.0 µM) it was -15.4%. The growth inhibition in assay [5] (setting [7]) was 42%; in assay [5] (setting [8]), 97% (active); in assay [5] (at 50.0 µM), -11.4%; in assay [6] (setting [7]) it was 37%; in assay [6] (setting [8]), 95% (active); in assay [6] (at 50.0 µM), -21.1%.

As for `CCCCCCCCCCCCCCOC(=O)C(N)Cc1ccc(O)cc1` (stereo not given), the growth inhibition was 7% in assay [1] (setting [7]); 97% (active) in assay [1] (setting [8]); 98.6% (active) in assay [1] (at 50.0 µM); 1% in assay [2] (setting [7]); 98% (active) in assay [2] (setting [8]); 99.2% (active) in assay [2] (at 50.0 µM). In addition, the growth inhibition in assay [3] (setting [7]) is 4%; in assay [3] (setting [8]), 98% (active); in assay [3] (at 50.0 µM), 97.9% (active); in assay [4] (setting [7]) it was 1%; in assay [4] (setting [8]), 94% (active); in assay [4] (at 50.0 µM), 95.1% (active). Further, the growth inhibition in assay [5] (setting [7]) was 3%; in assay [5] (setting [8]), 98% (active); in assay [5] (at 50.0 µM), 98.5% (active); in assay [6] (setting [7]) it was 7%; in assay [6] (setting [8]) it was 97% (active); in assay [6] (at 50.0 µM) it was 98.8% (active).

As for `O=C(O)C(c1ccc(Cl)cc1)c1ccc(Cl)cc1`, the growth inhibition in assay [1] (setting [7]) is 10%; in assay [1] (setting [8]) it was 98% (active); in assay [1] (at 50.0 µM) it was 95.3% (active); in assay [2] (setting [7]) it was 9%; in assay [2] (setting [8]), 98% (active); in assay [2] (at 50.0 µM), 95.5% (active). The growth inhibition in assay [3] (setting [7]) is 7%; in assay [3] (setting [8]), 99% (active); in assay [3] (at 50.0 µM), 91.9% (active); in assay [4] (setting [7]), 6%; in assay [4] (setting [8]), 97% (active); in assay [4] (at 50.0 µM), 92.5% (active). Also, the growth inhibition in assay [5] (setting [7]) was 9%; in assay [5] (setting [8]) it was 99% (active); in assay [5] (at 50.0 µM), 97.4% (active); in assay [6] (setting [7]) it was 13%; in assay [6] (setting [8]), 96% (active); in assay [6] (at 50.0 µM), 95.8% (active).

As to `COc1cccc(N2C(=O)C3CC(CC(C)(C)C)c4c([nH]c5ccccc45)C3C2=O)c1` (stereo not given), the growth inhibition was 10% in assay [1] (setting [7]); 33% in assay [1] (setting [8]); 33.6% in assay [1] (at 50.0 µM); 10% in assay [2] (setting [7]); 22% in assay [2] (setting [8]); 27.6% in assay [2] (at 50.0 µM). Also, the growth inhibition was 13% in assay [3] (setting [7]); 20% in assay [3] (setting [8]); 35.9% in assay [3] (at 50.0 µM); -4% in assay [4] (setting [7]); 33% in assay [4] (setting [8]); 19.7% in assay [4] (at 50.0 µM). Also, the growth inhibition in assay [5] (setting [7]) was 13%; in assay [5] (setting [8]), 11%; in assay [5] (at 50.0 µM), 63.4%; in assay [6] (setting [7]), 8%; in assay [6] (setting [8]), 30%; in assay [6] (at 50.0 µM), 23.3%.
